The values below come from ChEMBL document CHEMBL4513216, “Probing the Open Global Health Chemical Diversity Library for Multistage-Active Starting Points for Next-Generation Antimalarials” (ACS Infect Dis, 2020).

Among all 69,000 compounds or so, about 8,600 (12%) showed an effect of 50% or more. Only a selection was taken, and strong results are over-represented in it overall.

For the experiment, the system named is Plasmodium berghei. The experiment can be described thus: Screen against P. berghei liver stage (PbLuc), transformed with Luciferase, at 10uM. The settings on record: tested at 10 uM. It is filed as functional, HepG2.
With `O=C1COc2ccc(C(=O)NS(=O)(=O)c3cc(F)ccc3F)cc2N1`, the INHIBITION came to 33.3%. For `CCC1CN(CC(=O)NCCN2CCCCCC2)c2ccccc2S1` (stereo unspecified), the INHIBITION was found to be 0.87%.

Turning to `Cc1ncc(C)c(N2CCCC(CO)(Cc3cccc(Cl)c3)C2)n1` (stereo unspecified), the INHIBITION is listed as 86.8%. With `CC(C)CNc1nnc(SC(C(=O)NCc2cccnc2)C(C)C)s1` (stereo unspecified) the figure was -11.3%. With `COc1ccc(C(=O)N2CCCC(NC(=O)C(C)C)C2)c(O)c1` (stereo unspecified) the figure was -9.19%; with `CC(=O)N1CCC(C(=O)NCc2cc[nH]n2)(c2ccccc2)CC1`, -11.9%; with `CNC(=O)c1ccc2c(c1O)OC(C)(C)C2`, 30%. With `CN(Cc1ccccc1-n1cccn1)c1nc(N)nc2c1CCNCC2` the figure was -18%.

Turning to `O=C(Cc1ccc(S(=O)(=O)C(F)F)cc1)N1CCC1`, the INHIBITION is 43.9%.

Regarding `CC1COC2(CCN(C(=O)Cc3ccncc3)CC2)C1` (stereo unspecified), the INHIBITION is on record as 62.9%. The value for `Cc1ccc(C(=O)N2CCC3(CCCN(c4ccc(C)nn4)C3)C2)cn1` (stereo unspecified) was 18.6%; that for `CN1CCC(NC(=O)c2cc(Cl)cc(Br)c2O)C1=O` (stereo unspecified) was 24.4%. As to `O=S(=O)(CCNC1CCc2ncnn2C1)c1ccccc1` (stereo unspecified), the INHIBITION was 20.6%. In the case of `Cc1n[nH]cc1CNC(=O)Nc1cccc(OCC(F)(F)F)c1`, the INHIBITION came to 60.3%. Turning to `COCC[C@]1(O)CCN(Cc2ccccn2)C[C@H]1C`, the INHIBITION is on record as 18.4%. The value for `CCOc1ncccc1C(=O)N1CCCC1c1c(C)nn(C)c1OC` (stereo unspecified) was 32.4%. Consider `O=C(c1ccn(-c2ccccc2)n1)N1CCCC(n2cccn2)C1` (stereo unspecified), for which the INHIBITION was determined as 2.97%. With `CCCOC(=O)N1CCCC2(CCN(Cc3cccc(C#N)c3)C2)C1` (stereo unspecified) the figure was 2.7%; with `Cc1ccn2ncc(C(=O)N3CCCC(n4nc(C)nc4C)C3)c2n1` (stereo unspecified), 11.5%; with `Cc1ccc2c(c1)c(C)cc(=O)n2CCC#N`, 11.2%.

Take `CC(C)c1nnc2n1CC(CNCc1nnc(C(C)(C)C)o1)CC2` (stereo unspecified): the INHIBITION stood at 3.77%. The value for `O=C(NCC1COC2(CCOCC2)O1)c1csc(-c2cccc(Cl)c2)n1` (stereo unspecified) was 15.5%; that for `CCn1cnnc1CNC(=O)c1cc(Cl)c(I)cc1OC` was -7.31%.

As for `COc1ccc(CNCc2ccnc(N3CCCCC3)c2)cc1OC`, the INHIBITION is recorded as 37.2%. Take `Cc1nnc(NC(=O)N2CCCCC2CCO)s1` (stereo unspecified): the INHIBITION is 44.3%. The value for `O=C(Nc1ccccc1Cl)N1CCN(CC2CC2)[C@@H]2CS(=O)(=O)C[C@@H]21` was 52.2%; that for `CC(C)c1ccc(-n2ncc(C(=O)N(C)C3CCN(C)CC3)c2N)cc1` was -29%. On to `Cc1cnn(CCNCc2csc(-c3ncccn3)n2)c1`, for which the INHIBITION is on record as 27.95%. On to `N#Cc1ccc(F)cc1Cn1cnc(C2CCC2)cc1=O`, for which the INHIBITION came out at -22.3%.

On to `NC(=O)COc1ccc(CN2CCC3(CC2)[C@H](O)C[C@@H]3O)cc1Cl`, for which the INHIBITION is 28.7%.

Regarding `Cn1cnc2c1CCN(Cc1cccc(C(=O)N3CCCCC3)c1)C2`, the INHIBITION is listed as -40.01%. Turning to `CNCC(=O)N1CC(c2cc(Nc3nc(C)cs3)nc(C)n2)C1`, the INHIBITION is given as -47.8%. With `CSc1nccc(N2CCN(C)C3(CCNC(=O)CC3)C2)n1` (stereo unspecified) the figure was -17.7%. Take `CCN(CC)Cc1cn2c(n1)CN(Cc1c(C)noc1C)CC2`: the INHIBITION is reported as 16.6%. The value for `Cc1ccc(C(=O)N(C)S(C)(=O)=O)cc1Cl` was 61.9%. As to `CCn1nc2c(cc1=O)CN(Cc1nc(-c3cccnc3)no1)CC2`, the INHIBITION is -56.575%. Turning to `O=C(NC1CC1)c1cc(C(F)(F)F)cc(C(F)(F)F)n1`, the INHIBITION turned out to be -14.3%. In the case of `CCc1nc(C2CCCN(C(=O)c3cc(C(C)C)[nH]n3)C2)no1` (stereo unspecified), the INHIBITION is recorded as 21.6%. With `CN1CCN(CC2CN(CC3CC3)Cc3nccn3C2)CC1` (stereo unspecified) the figure was 19.4%.

`COCCN(Cc1sccc1C)Cc1nccn1CCOC`: the INHIBITION amounted to 16.9%. On to `CC(=O)N1CCc2c(nc(N(C)C)nc2NCCC2CCCCO2)C1` (stereo unspecified), for which the INHIBITION is 45.1%. On to `CNC(=O)c1cccc(CCNC(=O)N2CCc3ccccc3C2)c1`, for which the INHIBITION is given as 3.73%. With `CC(C)(C)c1nc(C(C)(C)NC(=O)C2CC(=O)N(CC3CC3)C2)no1` (stereo unspecified) the figure was -17.6%; with `COC(=O)CN1CCC(C(=O)c2cc(F)ccc2F)CC1`, 15.3%. With `CC1CN(CCOc2ccccc2C#N)CCN1Cc1nccn1C` (stereo unspecified) the figure was 14.1%; with `CCc1c(C(=O)N2CCOC(C)(C)C2)cnn1-c1ccccn1`, 4.95%. Turning to `Clc1ccc(-c2ccc(C3CNCCO3)nc2)cc1` (stereo unspecified), the INHIBITION came to 94.6%.

As to `CCN(Cc1cc(Cl)ccc1OC)Cc1cc(C)nn1C`, the INHIBITION is on record as 57.9%. Consider `Cc1nc(NC(=O)NC(CS(C)(=O)=O)c2ccccc2)sc1C` (stereo unspecified), for which the INHIBITION was 35.1%. With `CCc1nnc2n1CCN(C(=O)c1ccc3[nH]nnc3c1)C2` the figure was -1.85%; with `COc1ccc2c(c1)C(=O)CC1(CCN(Cc3ccc(F)cc3)CC1)O2`, -0.371%; with `CC1CN(Cc2ccccn2)CCN1c1ccc2nncn2n1` (stereo unspecified), 31.9%. With `Cc1nc([C@@H]2C[C@H]3CN(Cc4scnc4C)C[C@H]3O2)no1` the figure was -35.2%. The value for `NC(=O)CN(C(=O)C1Cc2cc(Cl)ccc2O1)C1CCCC1` (stereo unspecified) was 6.83%; that for `N#Cc1cccnc1OC1CCN(S(=O)(=O)c2ccc(Br)cc2)CC1` was 50.4%; that for `CCNC(=O)c1ccc(NC2CCOC3(CCCCC3)C2)nn1` (stereo unspecified) was -9.82%. For `Cc1noc(C2CCN(C(=O)Nc3ccc(N(C)C)nc3)CC2)n1`, the INHIBITION is listed as 24.95%. `O=C(CN1CCSC(c2ccccc2)C1)NCc1ccccn1` (stereo unspecified): the INHIBITION came out at 31.9%. With `Cc1ccc(CSc2nc(N)cc(NCCS(=O)(=O)N(C)C)n2)cc1` the figure was 23.5%; with `CN1CCCC[C@@H]2[C@H]1[C@@H](c1ccccc1)CCN2C(=O)c1cccnc1`, 47.2%; with `Cc1n[nH]cc1CNCc1ccnc(OCC(F)(F)F)c1`, 28.5%. Turning to `CN(C)CCOCc1cncc2c1CCN(C(=O)C1CCOCC1)C2`, the INHIBITION is 55.4%.

Regarding `Cc1ccc(C)c(S(=O)(=O)NC(=O)c2ccc(C)[nH]c2=O)c1`, the INHIBITION was determined as 52.3%. Consider `COc1ccc(C(=O)N2CCOCC2c2[nH]ncc2C)cc1F` (stereo unspecified), for which the INHIBITION is 3.75%. `FC(F)(F)c1cccc(N2CCC(NCc3cccnc3)CC2)c1`: the INHIBITION came out at 71.2%. With `c1ccc2c(c1)CC(N1CCCC(NCc3ccc4nonc4c3)C1)C2` (stereo unspecified) the figure was 50.1%; with `CSc1ccc(CNC(=O)NCC(O)c2cccc(F)c2)cc1` (stereo unspecified), 19.6%. As for `CC(C)(N)C(=O)N1CCCC(C(=O)c2ccc(C(C)(C)C)cc2)C1` (stereo unspecified), the INHIBITION is 36.8%.

For `CC(C)C(CNC(=O)Nc1cn[nH]c1)N1CCOCC1` (stereo unspecified), the INHIBITION is 7.67%. With `COc1ccccc1C(=O)N1CC(=O)N(C2CCCCC2)CC(O)C1` (stereo unspecified) the figure was 50.2%; with `CC(C)N1CCN(C(=O)c2csc3nc(-c4ccc(Cl)cc4)cn23)CC1`, 37.9%; with `COc1ccc(CNC(=O)c2ccc(Cl)cc2F)cc1C(=O)O`, -8.55%.

Turning to `CCN1C(=O)CCC12CCC(NC(=O)c1ccncc1F)CC2` (stereo unspecified), the INHIBITION is on record as 38.3%.

Regarding `CC1c2ncc(CNC(=O)C3CC3)n2CCN1Cc1nccs1` (stereo unspecified), the INHIBITION came to -4.32%. As to `CCOCCNC(=O)c1cc(COc2cncc(Cl)c2)on1`, the INHIBITION is given as 29%. For `CCN1CCN(C(=O)c2ccc(=O)n(C)c2)c2ccccc21`, the INHIBITION was 44.1%.

In the case of `Cc1csc(CN2CC[C@H]3C[C@@H](c4nc(C)no4)O[C@@H]3C2)n1`, the INHIBITION was -11.6%. Take `CNS(=O)(=O)c1ccc(CN2CCCC2c2ccc(F)cc2)cc1` (stereo unspecified): the INHIBITION worked out at 51.3%.

Consider `CSc1ccccc1CN1C[C@H]2CC[C@@H](C1)N(CC1CC1)C2=O`, for which the INHIBITION is on record as 28.3%. With `Fc1ccc(CNCC2OCCc3cn(CC4CC4)nc32)cc1` (stereo unspecified) the figure was 46.6%; with `CCC(=O)N1CC[C@H]2[C@H](C[C@@H](Cn3cccn3)N2c2nccs2)C1`, 21.6%; with `CN(CCC#N)C(=O)CCOc1cccc(F)c1`, -13.4%. The value for `CCc1nc(CN2CCCN(C(=O)CCc3ccco3)CC2)cs1` was 73.1%.

With `CCOc1cc(C(=O)N(C)C)ccc1NC(=O)C(C)c1ccsc1` (stereo unspecified), the INHIBITION is reported as 51.5%. The value for `COCC(C)NS(=O)(=O)c1ccc(Br)cn1` (stereo unspecified) was 56%; that for `Cc1cnn(CC2CCCN2C(=O)c2n[nH]c(=O)c3ccccc23)c1` (stereo unspecified) was -4.16%; that for `CN(C)CC1CN(Cc2cccc(C#N)c2)Cc2nccn2C1` (stereo unspecified) was -62.8%. With `c1ccc(CN2C[C@@H]3CC[C@H]2CN(Cc2nnc(C4CC4)o2)C3)cc1` the figure was 45.4%; with `COCC(=O)N1CCCC2(CCN(c3ccccc3)C2=O)C1` (stereo unspecified), 71.9%; with `CCCN(Cc1ccccc1)Cn1nc(C)c2c(C)onc2c1=O`, 49.9%. In the case of `CCc1ncnc2c1CCN(Cc1cccs1)CC2`, the INHIBITION is 13.7%. With `CN1CCC(NC(=O)Nc2cnn(-c3ccccc3Cl)c2)C1=O` (stereo unspecified) the figure was 37.7%; with `CCCN1CCC2(CC1)CN(C(=O)c1cccnc1)c1ccc(F)cc12`, 26.7%. With `CCn1nc(C)c2c1cnn2CCNS(=O)(=O)Cc1ccccc1` the figure was 47.4%; with `O=C(NC[C@]12COC[C@H]1CN(Cc1cccnc1)C2)c1ccno1`, 29%.

For the molecule `c1cnc(Nc2cncc(C3CCCN3)n2)cn1` (stereo unspecified), the INHIBITION was 31.6%. The value for `COCC[C@]1(O)CCN(Cc2nc(C)c(C)s2)C[C@H]1C` was -47.4%. For the molecule `CC(C)(C)C(=O)NCCc1cc2nc(-c3ccncc3)ccn2n1`, the INHIBITION came to 24.44%. The value for `CCOc1ccc2cc(C(=O)NCCC(=O)N(C)C)[nH]c2c1` was -5.22%; that for `Cn1cnc2c1CCN(Cc1ccc(Cl)c3cccnc13)C2` was 31.1%. For the molecule `CCCOc1c(Cl)cc(C(=O)N2CCOC23CCN(C)CC3)cc1Cl`, the INHIBITION was 55.4%.

For the molecule `Clc1cccc(C2CCN(c3ncnc4c3CCNC4)C2)c1` (stereo unspecified), the INHIBITION is listed as 83%. With `COc1ccccc1C1(CNc2cn[nH]c(=O)c2Cl)CC1` the figure was -22.2%; with `Cc1cn(-c2ccccc2)nc1NS(=O)(=O)c1cccc(C(=O)O)c1`, 40.9%; with `CSc1ccc(CN(CCO)C(=O)CCc2cccc(F)c2)cc1`, -1.04%. The value for `CC(C)n1cc(-n2cc3nc(N4CCOCC4)[nH]cc-3c2=O)cn1` was 5.18%.
